PubChem BioAssay (NCATS)
Records with an inconclusive call do not appear. Activity calls are given as the source filed them. The call rests on the fitted dose curve; in most records, active means well fitted inhibition curve with a large enough effect; inconclusive means small, poorly fitted or top-dose-only effect; inactive means flat fitted curve, though single readings scatter.

What follows are compounds tested against Voltage-gated inwardly rectifying potassium channel KCNH2 (Homo sapiens) (UniProt Q12809) (assay: qHTS Assay for Small Molecule Inhibitors of the Human hERG Channel Activity (AID 588834;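 further: lower thallium flux fluorescence means stronger hERG block; nearly all actives have a fitted effect of over 50% in size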; on activity change, negative = inhibition: top concentration of the series differs between compounds)). Conditions: U2OS BacMam hERG, FluxOR thallium flux fluorescence; series mostly up to 46.1 µM; activity change, negative = inhibition: at the top concentration.
From the text: NIH Chemical Genomics Center [NCGC]
National Institutes of Environmental Health Sciences [NIEHS]
National Toxicology Program [NTP]
We have developed a 1536-well cell-based assay for quantitative high throughput screening (qHTS) to determine in vitro hERG channel blockage as a measure of cardio toxicity with small molecules. This particular assay uses the U2OS cell line which is derived from human osteosarcoma.
NCGC Assay Protocol Summary:
HERG assay (FluxORTM thallium flux assay) was initially developed by Invitrogen/Molecular Probes, and then miniaturized into 1536-well plate in a homogeneous format by NCGC. This assay measures the activity of potassium channel using thallium dye (FluxOR) flux as surrogate measurement for potassium into the cells with a FDSS-7000 kinetic plate reader (Hamamatsu Corp., Hamamatsu City, Japan). The hERG ion channel is transduced into mammalian cells (U2OS) using a baculovirus (Bacmam) construct harboring the hERG K+ ion channel. So far we screened LOPAC1280 library (Sigma), the NTP collection of 1408 compounds, and the NCGC Pharmaceutical Collection (NPC), in which many well defined HERG blockers are present. The rank order potencies of many of these compounds are similar to that of other HERG assays (membrane potential, Rb+ flux, patch clamp, etc). This quick and homogeneous assay is also found to be sensitive, specific, and robust.
Using the FluxORTM thallium flux assay, the activity of potassium channel using thallium dye (FluxOR) flux as surrogate measurement for potassium into the cells was measured in the U2OS cell line transduced with hERG K+ ion channel using a baculovirus (Bacmam) using Opti-MEM medium (Invitrogen) containing 2% fetal calf serum (FCS, HyCone) following loading buffer addition, compound treatment for around 10 minutes and finally adding stimulation buffer. The assay was performed in black clear Kalypsys 1536-well plates. In the screen, Astemizole was used as positive controls. Library compounds were measured for their ability to cause hERG channel blockage in the cell line, as reflected by a decrease in fluorescence intensity, in a concentration-dependent manner. […] AC50 values were determined from concentration-response data modeled with the standard Hill equation.
qHTS protocol for hERG-U2OS cellular assay
[Step] [Parameter] [Value] [Description]
1. Day 1: Replace medium in 70-80% confluent T225 flask with 2.5 mL of hERG-BacMam virus plus 12.5 mL of phosphate buffered saline (PBS) (corresponding roughly to a multiplicity of infection ratio of 100 virus particles/cell)
2. Incubation: 4 hrs @ room Temperature in Dark
3. Reagent; Remove virus; wash once with 25 ml DPBS
4. Reagent; 35 ml culture medium
5. Incubation; 37 °C overnight
6. Day2: Reagent; 3 uL; 2000 U2OS cells/well
7. Time; 4 hr; 37 °C incubation
8. Loading buffer; 1 uL; 0.7X;
9. Incubation: 1hr @ RT in Dark.
12. Time; 10min; 37 °C incubation
13. Read fluorescence Intensity on FDSS for 10 Sec with 1 sec interval
14. Reagent; 1 uL; stimulation buffer
15. Read fluorescence Intensity on FDSS for 2 min with 1 sec interval
16. Detection; Fluorescence Intensity; FDSS
On the % scale 0 is the no-effect control and ±100 the full control effect; potency means the concentration at half of the fitted maximal effect.

Sequence of Voltage-gated inwardly rectifying potassium channel KCNH2 (Homo sapiens) (Q12809 whole entry, looked up): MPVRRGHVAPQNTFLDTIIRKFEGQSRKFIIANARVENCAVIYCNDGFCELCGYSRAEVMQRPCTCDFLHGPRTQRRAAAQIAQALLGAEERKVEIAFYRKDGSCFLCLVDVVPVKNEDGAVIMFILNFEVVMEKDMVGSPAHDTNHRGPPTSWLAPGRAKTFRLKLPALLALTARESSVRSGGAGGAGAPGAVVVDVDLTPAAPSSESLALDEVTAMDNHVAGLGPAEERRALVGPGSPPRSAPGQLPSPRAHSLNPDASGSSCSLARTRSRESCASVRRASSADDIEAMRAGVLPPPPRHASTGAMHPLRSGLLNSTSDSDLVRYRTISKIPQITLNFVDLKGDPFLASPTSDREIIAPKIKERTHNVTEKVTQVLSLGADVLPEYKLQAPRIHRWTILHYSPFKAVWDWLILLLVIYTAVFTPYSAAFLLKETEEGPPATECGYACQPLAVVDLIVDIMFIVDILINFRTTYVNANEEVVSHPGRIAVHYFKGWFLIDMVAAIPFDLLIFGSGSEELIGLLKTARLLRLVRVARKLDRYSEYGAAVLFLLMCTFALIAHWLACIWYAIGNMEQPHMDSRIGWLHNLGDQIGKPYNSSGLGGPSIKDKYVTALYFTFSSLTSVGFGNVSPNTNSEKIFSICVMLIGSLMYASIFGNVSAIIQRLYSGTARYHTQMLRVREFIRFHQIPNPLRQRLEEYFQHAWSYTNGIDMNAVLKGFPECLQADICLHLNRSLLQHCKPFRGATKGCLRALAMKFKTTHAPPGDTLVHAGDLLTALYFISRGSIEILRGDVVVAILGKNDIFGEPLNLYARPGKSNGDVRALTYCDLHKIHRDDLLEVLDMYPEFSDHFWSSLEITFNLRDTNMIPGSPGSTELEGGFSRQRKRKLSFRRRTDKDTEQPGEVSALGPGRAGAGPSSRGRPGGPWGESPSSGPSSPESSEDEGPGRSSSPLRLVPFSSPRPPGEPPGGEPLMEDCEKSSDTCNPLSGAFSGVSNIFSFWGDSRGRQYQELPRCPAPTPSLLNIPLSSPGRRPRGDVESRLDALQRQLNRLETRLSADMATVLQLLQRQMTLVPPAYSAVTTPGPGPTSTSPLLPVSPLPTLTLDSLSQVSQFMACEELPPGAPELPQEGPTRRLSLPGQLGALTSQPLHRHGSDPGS

SMILES | activity change, negative = inhibition | Potency
CN1CC(=O)N2C(Cc3c([nH]c4ccccc34)[C@H]2c2ccc3c(c2)OCO3)C1=O (some centres undefined) | 3.2% (inactive) | 
CCNC(=O)[C@H]1O[C@@H](n2cnc3c(N)nc(NCCc4ccc(CCC(=O)O)cc4)nc32)[C@H](O)[C@H]1O | 7.68% (inactive) | 
COc1ccc(-c2nc3ccc(C4=NNC(=O)CC4C)cc3[nH]2)cc1 (centres undefined) | -1.4% (inactive) | 
O=C(O)c1nc(=O)[nH]c(=O)[nH]1 | 5.42% (inactive) | 
COc1c(C)c2c(c(O)c1CC=C(C)CCC(=O)OCCN1CCOCC1)C(=O)OC2 | 1.8% (inactive) | 
CN1CCN2c3ncccc3Cc3ccccc3C2C1 (centres undefined) | -12.8% (inactive) | 
NCC1CCC(C(=O)O)CC1 (centres undefined) | 4.41% [at 20.6 µM] (inactive) | 
C[C@@H]1C[C@H]2[C@@H]3CCC4=CC(=O)C=C[C@]4(C)[C@@]3(F)[C@@H](O)C[C@]2(C)[C@@]1(O)C(=O)CO | 4.12% [at 92.2 µM] (inactive) | 
NS(=O)(=O)c1cc(Cl)c(Cl)c(S(N)(=O)=O)c1 | 4.52% [at 20.6 µM] (inactive) | 
CS(=O)(=O)c1ccc(C2=C(c3ccccc3)C(=O)OC2)cc1 | -8.73% (inactive) | 
CC[C@H](C)C(=O)O[C@H]1C[C@H](O)C=C2C=C[C@H](C)[C@H](CC[C@@H](O)C[C@@H](O)CC(=O)O)[C@H]21 | 2.31% (inactive) | 
N#CC(c1ccc(Cl)cc1)c1c(Cl)cc(-n2ncc(=O)[nH]c2=O)cc1Cl (centres undefined) | 14.8% (inactive) | 
Clc1ccc(COC(Cn2ccnc2)c2ccc(Cl)cc2Cl)c(Cl)c1 (centres undefined) |  | 4.47 µM (active)
N#Cc1c(N(CC(=O)O)CC(=O)O)sc(C(=O)O)c1CC(=O)O | 14.2% (inactive) | 
